# Data: PubChem BioAssay (NCATS)
# Inconclusive results are not listed. Where a call stands in place of a potency, no number is given. The source made the active and inactive calls. Unless noted, the call rests on the fitted dose curve; in most records, active means well fitted curve in the direction sought with a large enough effect; inconclusive means small, poorly fitted or top-dose-only effect, or another doubt; inactive means no such curve, though single readings can be large; an effect the other way counts as inactive or inconclusive.
# Experiments:
# [1] = Primary qHTS for inhibitors of La Crosse Virus (LACV) - induced cell death in SH-SY5Y cells (AID 1508616); further: potency means the concentration at half of the fitted maximal effect;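 on activity change: top concentration of the series differs between compounds; higher means more rescue of cells from virus-induced death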
# Procedure, shortened: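 SH-SY5Y cells (6000/well) plated 24 h, then given compounds by pin transfer and LACV at 0.01 MOI for 6 days at 37C. Viability measured by ATPLite luminescence, normalized to infected DMSO and uninfected DMSO.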
# [2] = target: Calcium and integrin-binding protein 1 (Homo sapiens) (UniProt Q99828); assay: Validation qHTS for Identification of Calcium Integrin Binding protein 1 (CIB1) Competitor (AID 1508618)
# Sequence of Calcium and integrin-binding protein 1 (Homo sapiens) (Q99828 whole entry, looked up): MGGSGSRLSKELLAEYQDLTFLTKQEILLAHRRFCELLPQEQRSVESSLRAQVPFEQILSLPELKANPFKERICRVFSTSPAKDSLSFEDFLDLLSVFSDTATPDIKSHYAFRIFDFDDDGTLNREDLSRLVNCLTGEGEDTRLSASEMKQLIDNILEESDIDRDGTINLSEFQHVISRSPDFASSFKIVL
# Procedure, shortened: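 In this qHTS validation, the LOPAC set (up to 114 uM) was tested for blocking CIB1 binding to a fluorescein-tagged alphaIIb peptide, with FP detection at 480/540 nm.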
# [3] = Primary qHTS for small molecule stabilizers of the endoplasmic reticulum resident proteome: Secreted ER Calcium Modulated Protein (SERCaMP) assay (AID 1508630)
# Procedure, shortened: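 GLuc-SERCaMP-expressing SH-SY5Y cells, pretreated 16 h with compound, are challenged with thapsigargin to empty ER calcium stores; after 4 h, coelenterazine is added directly to the medium and luminescence is imaged.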
# Papain (Carica papaya) = Papain (Carica papaya) (UniProt P00784); assay: Primary qHTS assay for inhibitors of the protease papain (AID 1645873);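 further: papain turnover of Z-FR-AMC read as the AMC fluorescence gain over 10 min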; further: potency means the concentration at half of the fitted maximal effect
# Sequence of Papain (Carica papaya) (P00784 whole entry, looked up): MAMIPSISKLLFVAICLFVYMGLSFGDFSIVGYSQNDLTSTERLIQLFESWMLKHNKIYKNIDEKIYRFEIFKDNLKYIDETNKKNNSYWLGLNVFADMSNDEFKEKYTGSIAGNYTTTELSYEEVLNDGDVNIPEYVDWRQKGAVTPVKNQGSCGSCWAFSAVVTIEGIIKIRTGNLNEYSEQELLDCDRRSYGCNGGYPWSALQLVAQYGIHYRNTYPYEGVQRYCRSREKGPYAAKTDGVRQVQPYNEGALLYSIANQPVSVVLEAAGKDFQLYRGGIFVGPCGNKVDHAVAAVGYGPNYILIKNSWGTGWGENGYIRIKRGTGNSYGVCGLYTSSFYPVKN
# [4] = Counterscreen qHTS for small molecule stabilizers of the endoplasmic reticulum resident proteome: GLuc-NoTag assay (AID 1508627);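 further: SH-SY5Y cells given compound then 100 nM thapsigargin to empty ER calcium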
# Procedure, shortened: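 SH-SY5Y cells stably expressing constitutively secreted GLuc without SERCaMP tag, exposed to compound for 19 hr, then to 100 nM thapsigargin for 4 hr at 37C. Medium luciferase was read by coelenterazine luminescence without lysis.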
# [5] = Confirmatory qHTS for small molecule stabilizers of the endoplasmic reticulum resident proteome: Secreted ER Calcium Modulated Protein (SERCaMP) assay (AID 1508628); further: potency means the concentration at half of the fitted maximal effect; nearly all actives have a fitted effect of over 40% in size
# Procedure, shortened: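 SH-SY5Y cells stably expressing GLuc-SERCaMP, treated 16 h with compound (primary 1.53, 7.67, 38.3 uM; confirmation 11 concentrations, up to 76.6 uM), then 100 nM thapsigargin for 4 h. Secreted Gaussia luciferase in medium read by coelenterazine luminescence.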
# [6] = Cytotoxicity counterscreen for inhibitors of SARS-CoV-2 cell entry (AID 1645845; calls by dose curve; further: nearly all actives have a fitted effect of over 50% in size); conditions: outcome: dose series up to 57.1 µM unless noted
# Procedure, shortened: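 HEK293-ACE2 cells (Expi293F stably expressing human ACE2) seeded overnight, then compound for 1 h plus 48 h at 37C. Viability as ATP content by luminescence; normalized to wells with cells and media-only wells.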
# [7] = Primary qHTS to identify inhibitors of SARS-CoV-2 cell entry (AID 1645846; calls by dose curve; further: nearly all actives have a fitted effect of over 45% in size); conditions: activity change, negative = inhibition: at 57.1 µM (top of the series) unless noted
# Procedure, shortened: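 Luminescence readout (Bright-Glo luciferase) 48 h after pseudoparticle addition. HEK293-ACE2 cells, 1500/well; compound pre-incubation 1 h; Normalized to spike PP and bald PP.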
# [8] = Primary qHTS for inhibitors of nuclear receptor binding SET domain protein 2 (NSD2) in an isogenic RCH-ACV NSD2 p.E1099K mutant (9B) (AID 1645876); further: nearly all actives have a fitted effect of over 70% in size
# [9] = Cell Viability qHTS for small molecule stabilizers of the endoplasmic reticulum resident proteome (AID 1508629); conditions: cell viability counter-screen, 100 nM thapsigargin for final 4 h;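 further: human SH-SY5Y neuroblastoma cells carrying the GLuc-SERCaMP reporter; compound exposure about 46 h in total before the viability read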
smiles,measurement,setting,value
C[N+](C)(C)CCOC(=O)CBr,Potency,[1],inactive
same,Potency,[2],inactive
same,outcome,[3],inactive
same,Potency,Papain (Carica papaya),inactive
CCCN(CCC)CCc1ccc(O)c(O)c1,Potency,[1],inactive
same,Potency,[2],inactive
same,Potency,Papain (Carica papaya),inactive
COc1ccc2[nH]cc(CCN)c2c1,Potency,[1],inactive
same,Potency,[2],inactive
same,outcome,[3],inactive
same,Potency,Papain (Carica papaya),inactive
CCCN(CCC)C1CCc2cccc(O)c2C1 (stereo not given),Potency,[1],inactive
same,Potency,[2],inactive
same,outcome,[3],inactive
same,Potency,Papain (Carica papaya),inactive
CN1CC[C@@]2(C)c3cc(O)ccc3N(C)C12 (stereo not given in full),Potency,[1],inactive
same,Potency,[2],inactive
same,outcome,[3],inactive
same,Potency,Papain (Carica papaya),inactive
Clc1cc(I)cc(Cl)c1NC1=NCCN1,Potency,[1],inactive
same,Potency,[2],inactive
same,outcome,[3],inactive
same,Potency,Papain (Carica papaya),inactive
CC(Cc1ccc(OCC(=O)O)cc1)NCC(O)c1cccc(Cl)c1 (stereo not given),Potency,[1],inactive
same,Potency,[2],inactive
same,outcome,[3],inactive
same,Potency,Papain (Carica papaya),inactive
CCN1C[C@@]2(COC)C3[C@@H](OC)C4[C@@H]1C3([C@@H]1C[C@]3(O)[C@H](OC(=O)c5ccccc5)[C@@H]1[C@]4(OC(C)=O)[C@@H](O)[C@@H]3OC)[C@H](OC)C[C@H]2O,Potency,[1],inactive
same,Potency,[2],inactive
same,outcome,[3],inactive
same,Potency,Papain (Carica papaya),inactive
OC1CCCCC1N1CCC(c2ccccc2)CC1 (stereo not given),Potency,[1],inactive
same,Potency,[2],inactive
same,outcome,[3],inactive
same,Potency,Papain (Carica papaya),inactive
Cc1c2ccncc2c(C)c2c1[nH]c1ccccc12,Potency,[2],inactive
same,outcome,[3],inactive
same,Potency,Papain (Carica papaya),inactive
C=CCN1CCC23c4c5ccc(O)c4O[C@H]2C(=O)CC[C@@]3(O)C1C5 (stereo not given in full),Potency,[2],inactive
same,outcome,[3],inactive
same,Potency,Papain (Carica papaya),inactive
CCCN(CCC)C1Cc2cc(OC)c(OC)cc2C1,Potency,[2],inactive
same,outcome,[3],inactive
same,Potency,Papain (Carica papaya),inactive
CCN(CCCl)Cc1ccccc1Br,Potency,[1],2.82 µM (active)
same,outcome,[3],inactive
NCC(CP(=O)(O)O)c1ccc(Cl)cc1 (stereo not given),Potency,[2],inactive
same,outcome,[3],inactive
C[C@@H]1[C@@H]2Cc3ccc(O)cc3[C@@]1(C)CCN2CC1CC1,Potency,[1],inactive
same,outcome,[3],inactive
NC(N)=NOCC[C@H](N)C(=O)O,Potency,[2],inactive
same,outcome,[3],inactive
same,Potency,Papain (Carica papaya),inactive
CC1(C(=O)O)C2CCC(O2)C1(C)C(=O)O (stereo not given),Potency,[2],inactive
same,outcome,[3],inactive
same,Potency,Papain (Carica papaya),inactive
C[N+](C)(C)CC#CCOC(=O)Nc1cccc(Cl)c1,Potency,[2],inactive
same,outcome,[3],inactive
same,Potency,Papain (Carica papaya),inactive
C=CCN1C[C@@H](C)N([C@H](c2ccc(C(=O)N(CC)CC)cc2)c2cccc(OC)c2)C[C@@H]1C,Potency,[1],inactive
same,Potency,[2],inactive
same,Potency,Papain (Carica papaya),inactive
CNc1ccc2oc(C[C@H]3O[C@@]4(CC[C@H]3C)O[C@H]([C@H](C)C(=O)c3ccc[nH]3)[C@H](C)C[C@H]4C)nc2c1C(=O)O,Potency,[2],inactive
same,outcome,[3],inactive
CN1C2CCC1CC(OC(c1ccccc1)c1ccccc1N)C2 (stereo not given),Potency,[2],inactive
same,outcome,[4],inactive
same,Potency,[5],31.6 µM (active)
same,Potency,Papain (Carica papaya),inactive
C/C(O)=C(\C#N)C(=O)Nc1cc(Br)ccc1Br,Potency,[1],inactive
same,outcome,[3],inactive
same,outcome,[6],inactive
same,"activity change, negative = inhibition",[7],-10.6%
same,Potency,[8],inactive
CP(=O)(O)C1=CCNCC1,Potency,[2],inactive
same,outcome,[3],inactive
same,Potency,Papain (Carica papaya),inactive
NC(Cc1ccc(N(CCCl)CCCl)cc1)C(=O)O (stereo not given),Potency,[1],0.794 µM (active)
same,outcome,[3],inactive
CCCn1c(C)c(C(=O)c2ccc3ccccc3c2)c2ccccc21,Potency,[1],inactive
same,outcome,[3],inactive
N[C@@H](Cn1oc(=O)[nH]c1=O)C(=O)O,Potency,[2],inactive
same,outcome,[3],inactive
same,Potency,Papain (Carica papaya),inactive
c1ccc2c(c1)[I+]c1ccccc1-2,Potency,[2],inactive
same,outcome,[3],inactive
C[Se]C[C@H](N)C(=O)O,Potency,[1],inactive
same,outcome,[3],inactive
C[C@@H]1O[C@H](C[N+](C)(C)C)CS1,Potency,[1],inactive
same,outcome,[3],inactive
c1ccc2cc(CC3=NCCN3)ccc2c1,Potency,[1],inactive
same,Potency,[2],inactive
same,Potency,Papain (Carica papaya),inactive
O=[N+]([O-])c1ccc2nc(N3CCNCC3)ccc2c1,Potency,[2],inactive
same,outcome,[4],inactive
same,Potency,Papain (Carica papaya),inactive
C=CCN1CC[C@]23c4c5ccc(O)c4O[C@H]2/C(=N/NC(=O)c2ccccc2)CC[C@@]3(O)[C@H]1C5,Potency,[1],inactive
same,outcome,[3],inactive
Clc1ccc(N2CC3CCC(C2)N3)nn1,Potency,[2],inactive
same,outcome,[4],inactive
same,max response,[9],-7.5% (inactive)
same,Potency,Papain (Carica papaya),inactive
Oc1ccc2c3c1O[C@H]1c4[nH]c5ccccc5c4C[C@@]4(O)C(C2)N(CC2CC2)CCC314 (stereo not given in full),Potency,[2],inactive
same,Potency,[5],12.6 µM (active)
same,Potency,Papain (Carica papaya),inactive
CCCN(CCC)CCc1c[nH]c2ccc(C(N)=O)cc12,Potency,[1],inactive
same,outcome,[3],inactive
CN1CCC(c2c[nH]c3ccc(O)cc23)CC1,Potency,[2],inactive
same,outcome,[3],inactive
same,Potency,Papain (Carica papaya),inactive
CN(C(=O)Cc1ccc(Cl)c(Cl)c1)C(CN1CCCC1)c1cccc(OCC(=O)O)c1 (stereo not given),Potency,[2],inactive
same,outcome,[3],inactive
same,Potency,Papain (Carica papaya),inactive
COc1ccc2c(c1)c(CCN1CCOCC1)c(C)n2C(=O)c1cccc(Cl)c1Cl,Potency,[1],inactive
same,outcome,[3],inactive
NNC(N)=O,Potency,[1],inactive
same,Potency,[2],inactive
same,Potency,Papain (Carica papaya),inactive
Cc1sc2ccccc2c1CC1=NCCN1,Potency,[2],inactive
same,outcome,[3],inactive
same,Potency,Papain (Carica papaya),28.2 µM (active)
